Assay outcomes deposited in PubChem by The Scripps Research Institute Molecular Screening Center.
Compounds with a hit are over-represented: about 2.3% of the library has one in this group of screens.
CHRM1 agonist: agonists of human M1 muscarinic receptor. P11229. CHO-K1 hM1, Fluo-8 calcium fluorescence, agonist mode; 0% DMSO, 100% acetylcholine EC100. activation, % at 3 µM. 360,000 tested, 0.33% active. AID 588814;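 active means activation above the run's mean compound activation plus 3 SD, cut at about 16% in these data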;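 further: peak over basal fluorescence ratio within a 140 s kinetic read after compound addition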
Target sequence (P11229 whole entry, looked up): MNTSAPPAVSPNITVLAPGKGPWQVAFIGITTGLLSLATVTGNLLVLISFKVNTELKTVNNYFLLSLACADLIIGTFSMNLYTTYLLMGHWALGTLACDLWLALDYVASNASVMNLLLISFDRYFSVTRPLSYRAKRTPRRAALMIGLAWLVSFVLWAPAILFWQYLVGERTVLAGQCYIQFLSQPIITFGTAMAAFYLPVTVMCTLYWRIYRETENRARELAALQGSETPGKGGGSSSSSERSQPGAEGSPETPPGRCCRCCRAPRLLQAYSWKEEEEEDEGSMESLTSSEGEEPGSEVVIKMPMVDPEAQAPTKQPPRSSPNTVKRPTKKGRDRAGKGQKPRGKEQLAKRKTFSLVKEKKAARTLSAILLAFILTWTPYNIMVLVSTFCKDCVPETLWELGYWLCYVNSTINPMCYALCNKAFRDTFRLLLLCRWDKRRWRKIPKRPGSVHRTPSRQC
CHO-K1 Ca PAM: M1 PAM counterscreen hit in parental CHO-K1 cells | ATP EC20, Fluo-8 calcium fluorescence; 0% at ATP EC20, 100% at ATP max | activation, % at 3 µM | AID 602247 | 360,000 tested, 0.02% active;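 active means activation above the run cutoff, the mean activation of all test compounds plus 3 SD, cut at about 40% in these data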;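 further: peak over basal fluorescence ratio in a 140 s read after ATP addition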
CHO-K1 Ca antag: counter-screen for M1 antagonists: effect in parental CHO-K1 cells | ATP-induced calcium, Fluo-8 fluorescence | inhibition, % at 3 µM | 360,000 tested, 0.6% active;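 active means inhibition above a per-plate cutoff, the plate's mean sample inhibition plus 3 SD, cut at about 24% in these data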;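 further: 0% = DMSO plus EC80 ATP and 100% = DMSO alone without ATP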
M1 PAM: potentiates human M1 receptor response to acetylcholine; CHO-K1 hM1, Fluo-8 calcium fluorescence, ACh EC20; 0% = ACh EC20, 100% = maximal ACh; activation, % at 3 µM; 360,000 tested, 0.088% active; in the data active means activation above about 19%, passing the limit was not always enough
M1 antag: blocks human M1 muscarinic receptor. CHO-K1 hM1, Fluo-8 calcium fluorescence, ACh EC80 antagonist. inhibition, % at 3 µM. 360,000 tested, 1.3% active;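 active means percent inhibition above its own plate's cutoff, namely the mean of that plate's compound wells plus 3 SD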;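 further: peak over basal fluorescence ratio during 140 s after agonist addition; 0% = ACh EC80 plus DMSO and 100% = DMSO alone without agonist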
M1 ag parental: nonselective activator or artifact in parental CHO-K1 cells; 360,000 tested, 0.48% active; Fluo-8 calcium fluorescence; scaled to maximal ATP response, vehicle zero; activation, % at 3 µM; AID 602248; in the data active means activation above about 15%;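 further: untransfected CHO-K1 host cells lacking M1 receptor as counterscreen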
* marks the source's active call; other numbers are inactive results; . = not tested or not shown.

SMILES | CHRM1 agonist | CHO-K1 Ca PAM | CHO-K1 Ca antag | M1 PAM | M1 antag | M1 ag parental
Cc1[nH]n(C(N)=S)c(=O)c1N=Nc1cccc([N+](=O)[O-])c1C | 8.1 | -2.5 | 9.8 | 6.3 | -0.3 | 25.8*
Cc1onc(-c2ccccc2)c1NC(=O)Nc1ccc(OC(F)F)cc1 | -1.5 | -5.6 | 10.3 | -3.4 | 1.3 | 24.7*
COC(=O)[C@@H](NC(=O)c1ccccc1OC1CCN(S(C)(=O)=O)CC1)C(C)C | -6.1 | 17.4 | -10.2 | -28.1 | 61.7* | -0.5
COC(=O)c1cc(NC(=O)Cc2ccccc2[N+](=O)[O-])cc(C(=O)OC)c1 | 4.4 | 2.3 | 3.3 | -0.8 | 3.2 | 15.4*
COc1cc(/C=C2\SC(=O)N(CCNC(=O)c3c(C)noc3C)C2=O)cc(OC)c1OC | 0.8 | -8.4 | -1.6 | 9.4 | -8.4 | -0.5
COC(=O)C1=CN(Cc2ccccc2)C=C(C(=O)OC)C1c1ccc(O)c(OC)c1 | -2.5 | -24.0 | 25.4* | 5.5 | -5.2 | 0.2
COC(=O)CCn1c(C)cc(C(=O)COc2ccccc2C(N)=O)c1C | -0.3 | 6.3 | 4.2 | -9.3 | 16.0 | 17.6*
CCN1CCN(CC(=O)Nc2ccc(S(=O)(=O)N3C(C)CCCC3C)cc2)CC1 (stereo not given) | -11.3 | 5.4 | -12.1 | -23.8 | 24.1* | 1.4
CC(OC(=O)Cc1c[nH]c2ccccc12)C(=O)Nc1ccccc1[N+](=O)[O-] (stereo not given) | -1.6 | -2.3 | -1.0 | 3.8 | -2.1 | 1.0
Nc1nonc1-n1nnc(C(=O)N/N=C/c2ccco2)c1-c1ccccc1 | 22.4* | 13.4 | -15.7 | 14.7 | -5.6 | 1.9
CC1CCN(CCc2nc3cc(NC(=O)C(C)C)ccc3n2C)CC1 | -11.0 | 0.1 | -13.0 | -31.6 | 88.2* | 1.9
CCOC(=O)c1nn2c(C(F)(F)F)cc(-c3ccc(OC)cc3)nc2c1Br | -2.7 | 17.8 | -4.5 | -3.1 | -3.2 | 0.3
Cc1c(C(=O)N(C)c2ccc(Cl)cc2)cnn1-c1ccccc1 | -5.3 | 11.2 | -8.9 | -6.2 | -9.7 | 2.6
O=C(CCC(=O)N1CCN(c2ccc(C(F)(F)F)cn2)CC1)c1cccs1 | -3.9 | 3.7 | -8.9 | -2.6 | -0.5 | 5.2
N#CC(c1cccc(Cl)c1)c1ccc2c(C(F)(F)F)cc(C(F)(F)F)nc2n1 (stereo not given) | 3.2 | -6.6 | 31.4* | -7.9 | 29.1 | 12.4
Cc1ccc(Cl)c2c1=NC(=O)C=2c1[nH]c(=S)[nH]c1O | 1.2 | 12.4 | 4.7 | -0.3 | 7.8 | 17.1*
OC(COC(c1ccccc1)c1ccccc1)CN1CCN(c2cccc(Cl)c2)CC1 (stereo not given) | -10.7 | 10.6 | -11.8 | -21.1 | 13.1 | 0.9
O=C(COC(=O)C1CCC1)Nc1cc(S(=O)(=O)N2CCOCC2)ccc1Cl | -1.1 | 13.8 | 9.0 | 0.9 | -0.2 | 1.2
CCOC(=O)C1CCN(C(=O)/C(=C/c2ccccc2)NC(=O)c2ccccc2)CC1 | -3.7 | 11.7 | -7.9 | 1.2 | -10.3 | 16.0*
CCOC(=O)c1[nH]c2ccc(Br)cc2c1NC(=O)CCN1CCC(C)CC1 | -1.9 | 24.4 | -13.3 | -14.1 | 31.9* | 1.8
Cc1cccc(C)c1OCC(=O)Nc1nnc(C2CCCO2)s1 (stereo not given) | -5.6 | -9.7 | 11.7 | 9.5 | -10.0 | -0.3
CCc1cc(OCCCCNCc2ccccc2)ccc1Cl | -2.2 | 26.4 | 2.4 | -23.8 | 29.7 | 16.8*
CC(C(=O)Nc1ccc(S(=O)(=O)N2CCCC2)cc1)N1CCc2ccccc2C1 (stereo not given) | -7.4 | 11.8 | -16.3 | -27.6 | 100.8* | 0.9
O=C(NCC1CCCO1)c1cccc2c1C(=O)c1ccc(N3CCC(Cc4ccccc4)CC3)cc1S2(=O)=O (stereo not given) | 16.7* | -3.5 | 11.5 | -22.7 | 38.5* | 17.3*
ON(CCc1ccccn1)CCc1ccccn1 | -4.0 | 13.5 | -13.3 | 10.8 | -21.0 | 2.4
COc1ccc(S(=O)(=O)N2CCC(C(=O)NC3CCCCC3C)CC2)cc1 (stereo not given) | -7.1 | -3.0 | -9.8 | 1.0 | -9.8 | 1.9
COc1cccc(-c2nc(CS(=O)(=O)CC(=O)NCCCN3CCN(C)CC3)c(C)o2)c1 | -4.6 | 9.5 | -13.5 | 2.5 | -5.4 | 0.4
NC(=O)C1CCN(C(=O)c2ccc(Cl)c(S(=O)(=O)N3CCc4ccccc43)c2)CC1 | 1.0 | -14.3 | 11.1 | 16.5 | -27.3 | 0.5
